Data from PubChem BioAssay (Tox21).
Records with an inconclusive call do not appear. The source made the active and inactive calls. Unless noted, the call rests on the fitted dose curve; in most records, active means well fitted curve in the direction sought with a large enough effect in the repeat runs; inconclusive means weak or mixed curves; inactive means no such curve, though single readings can be large; an effect the other way counts as inactive or inconclusive.

What was measured:
[1] = qHTS assay to identify small molecule agonists of the peroxisome proliferator-activated receptor delta (PPARd) signaling pathway - cell viability counter screen (AID 743211); further: nearly all actives have a fitted effect of over 55% in size
Procedure, shortened: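 HEK293H PPARd-bla, 3000 cells/well; 5 h preincubation 37C/5% CO2; cpd in DMSO, 17 h 37C; B/G FRET substrate 2 h RT; CellTiter-Glo 30 min RT, luminescence.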

[2] = target: Peroxisome proliferator-activated receptor delta (Homo sapiens) (UniProt Q03181); assay: qHTS assay to identify small molecule agonists of the peroxisome proliferator-activated receptor delta (PPARd) signaling pathway (AID 743212; calls by dose curve;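 further: HEK293H cells with PPARd UAS beta-lactamase reporter GeneBLAzer system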)
Procedure, shortened: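 Beta-lactamase reporter read by fluorescence (LiveBLAzer B/G FRET, 2 h, room temperature). Test agents, in DMSO, incubated at 37 C with PPARd-bla HEK293H cells.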

[3] = target: Bile acid receptor (Homo sapiens) (UniProt Q96RI1); assay: qHTS assay to identify small molecule antagonists of the farnesoid-X-receptor (FXR) signaling pathway (AID 743217; active means well fitted inhibition curve with a large enough effect in the signal ratio in the repeat runs, not every such curve was filed as active; the % refers to the signal ratio)
Procedure, shortened: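 Test compounds are pin-transferred onto FXR-bla HEK 293T cells, then chenodeoxycholic acid is added at 50 uM final. After 16 h at 37 °C, LiveBLAzer B/G substrate is applied for 2 h at room temperature and fluorescence read.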

[4] = qHTS assay to identify small molecule agonists of the farnesoid-X-receptor (FXR) signaling pathway - cell viability counter screen (AID 743218); further: nearly all actives have a fitted effect of over 45% in size
Procedure, shortened: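 Quantitative HTS counter screen measuring ATP-based viability via CellTiter-Glo luminescence in HEK 293T cells carrying a UAS-driven beta-lactamase reporter, after 16 h compound exposure at 37 C.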

[5] = qHTS assay to identify small molecule antagonists of the farnesoid-X-receptor (FXR) signaling pathway - cell viability counter screen (AID 743221; active means well fitted cell-killing curve with a large enough effect in the repeat runs, not every such curve was filed as active; further: nearly all actives have a fitted effect of over 50% in size)
Procedure, shortened: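 Luminescence from CellTiter-Glo measures cytotoxicity in GeneBLAzer FXR-UAS-bla HEK 293T cells. Cells were exposed to compounds with 50 uM chenodeoxycholic acid (final) for 16 h at 37 C, in wells also used for the reporter readout.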

[6] = target: Vitamin D3 receptor (Homo sapiens) (UniProt P11473); assay: qHTS assay to identify small molecule agonists of the vitamin D receptor (VDR) signaling pathway (AID 743222; calls by dose curve)
Procedure, shortened: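 Tox21 cell reporter format: VDR-bla line, 16 h compound exposure in 5% CO2 at 37C, then fluorescence intensity after 2 h with LiveBLAzer B/G FRET substrate.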

[7] = target: Vitamin D3 receptor (Homo sapiens) (UniProt P11473); assay: qHTS assay to identify small molecule antagonists of the vitamin D receptor (VDR) signaling pathway (AID 743223; active means well fitted inhibition curve with a large enough effect in the signal ratio in the repeat runs, not every such curve was filed as active; the % refers to the signal ratio)
Procedure, shortened: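 Antagonist mode uses 1alpha,25-dihydroxyvitamin D3 at 3 nM final as stimulus. VDR-bla cells receive compounds in DMSO, incubate 16 h at 37C, then a beta-lactamase FRET substrate for 2 h at room temperature before fluorescence measurement.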

[8] = qHTS assay to identify small molecule agonists of the vitamin D receptor (VDR) signaling pathway - cell viability counter screen (AID 743224); further: series mostly up to about 63 µM; nearly all actives have a fitted effect of over 50% in size
Procedure, shortened: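 CellTiter-Glo viability readout on VDR-bla cells, measured after 16 h of compound treatment at 37C in the same wells.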

[9] = qHTS assay to identify small molecule antagonists of the vitamin D receptor (VDR) signaling pathway - cell viability counter screen (AID 743225); further: nearly all actives have a fitted effect of over 50% in size
Procedure, shortened: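 Read-out: CellTiter-Glo luminescence measured 30 min after reagent addition at room temperature. Cells were VDR-bla HEK 293T exposed 16 h at 37C, 5% CO2, to compound with 3 nM final calcitriol agonist.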

[10] = qHTS assay to identify small molecule agonists of the NFkB signaling pathway - cell viability counter screen (AID 1159515; calls by dose curve; further: series mostly up to about 61 µM; nearly all actives have a fitted effect of over 55% in size)
Procedure, shortened: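 Tox21 library compounds were tested for cytotoxicity against NFkB-bla ME-180 cells during a 5 hr exposure at 37 C. CellTiter-Glo luminescence served as the viability read-out.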

[11] = qHTS assay to identify small molecule agonists of the endoplasmic reticulum stress response signaling pathway (AID 1159516; active means well fitted activation curve with a large enough effect in the signal ratio in the repeat runs, not every such curve was filed as active; the % refers to the signal ratio)
Procedure, shortened: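 Fluorescence at 460 and 530 nm (405 nm excitation) reports beta-lactamase from an ER stress response element in HeLa cells treated 5 hr at 37 C.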

[12] = qHTS assay to identify small molecule agonists of the endoplasmic reticulum stress response signaling pathway - cell viability counter screen (AID 1159517; calls by dose curve; further: series mostly up to about 61 µM; nearly all actives have a fitted effect of over 50% in size)
Procedure, shortened: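 Cytotoxicity of test compounds toward ESRE-bla HeLa cells was assessed after 5 hr exposure. The luminescent CellTiter-Glo signal was measured 30 min after reagent addition.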

[13] = qHTS assay to identify small molecule antagonists of the retinoid-related orphan receptor gamma (ROR-gamma) signaling pathway - cell viability counter screen (AID 1159520); further: nearly all actives have a fitted effect of over 50% in size
Procedure, shortened: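 Tet-on ROR gamma CHO cells (1,000/well) were plated 4 hr, given compounds in DMSO for 2 hr at 37 C, then induced with 1 uM final doxycycline for 16 hr. Viability was read as ATP by CellTiter-Glo luminescence after 30 min.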

[14] = target: Nuclear receptor ROR-gamma (Homo sapiens) (UniProt P51449); assay: qHTS assay to identify small molecule antagonists of the retinoid-related orphan receptor gamma (ROR-gamma) signaling pathway (AID 1159521)
Procedure, shortened: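 CHO Tet-on RORγ, RORE-luc reporter. Cpd 2 h pre-incubation, then dox hyclate 1 uM final, 16 h, 37 C/5% CO2. ONE-Glo luminescence; decrease = antagonist.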

[15] = qHTS assay to identify small molecule agonists of the AP-1 signaling pathway (AID 1159526; calls by dose curve)
[16] = target: Retinoic acid receptor RXR-alpha (Homo sapiens) (UniProt P19793); assay: qHTS assay to identify small molecule agonists of the RXR signaling pathway (AID 1159527; calls by dose curve; further: nearly all actives have a fitted effect of over 35% in size)
Procedure, shortened: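 Read-out: beta-lactamase FRET ratio (405 nm excitation, 460 and 530 nm emission) after 2 hr substrate loading at room temperature. Cells were RXR-alpha-UAS-bla HEK 293T treated with compounds for 16 hr in 2% charcoal-stripped FBS medium.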

[17] = qHTS assay to identify small molecule antagonists of the peroxisome proliferator-activated receptor delta (PPARd) signaling pathway - cell viability counter screen (AID 743213); further: nearly all actives have a fitted effect of over 50% in size
Procedure, shortened: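 Agonist-stimulated (L165041, 300 nM final) HEK293H PPARd UAS-bla cells are exposed to compounds for 17 h at 37 C, and ATP-based luminescence (CellTiter-Glo) from the same wells reports cytotoxicity.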

[18] = qHTS assay to identify small molecule agonists of the AP-1 signaling pathway - cell viability counter screen (AID 1159525; calls by dose curve; further: nearly all actives have a fitted effect of over 55% in size)
Procedure, shortened: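 Each titration point was normalised to DMSO and tetra n-octyl ammonium bromide controls. The read was Cell Titer Glo luminescence after 30 min at RT, following 5 h compound exposure of ME-180 AP-1-bla cells at 37 °C.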

[19] = target: Peroxisome proliferator-activated receptor delta (Homo sapiens) (UniProt Q03181); assay: qHTS assay to identify small molecule antagonists of the peroxisome proliferator-activated receptor delta (PPARd) signaling pathway (AID 743215; active means well fitted inhibition curve with a large enough effect in the signal ratio in the repeat runs, not every such curve was filed as active; the % refers to the signal ratio; further: series mostly up to about 62 µM)
Procedure, shortened: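 Here, a reporter line (HEK293H, beta-lactamase under a UAS) measures PPARd signaling. Compounds are tested against agonist L165041 at 300 nM final concentration over 17 h at 37 C, with fluorescence read after substrate.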

[20] = target: Bile acid receptor (Homo sapiens) (UniProt Q96RI1); assay: qHTS assay to identify small molecule agonists of the farnesoid-X-receptor (FXR) signaling pathway (AID 743220; active means well fitted activation curve with a large enough effect in the signal ratio in the repeat runs, not every such curve was filed as active; the % refers to the signal ratio)
Procedure, shortened: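 FXR-UAS-bla HEK 293T cells carrying a UAS-driven beta-lactamase reporter were plated for 5 h at 37C/5% CO2, then exposed to DMSO-dissolved Tox21 10K compounds for 16 h at 37C. A LiveBLAzer B/G FRET substrate was loaded for 2 h at room temperature before fluorescence reading.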

Measured: Potency

Chain of Retinoic acid receptor RXR-alpha (Homo sapiens) (P19793 whole entry, looked up): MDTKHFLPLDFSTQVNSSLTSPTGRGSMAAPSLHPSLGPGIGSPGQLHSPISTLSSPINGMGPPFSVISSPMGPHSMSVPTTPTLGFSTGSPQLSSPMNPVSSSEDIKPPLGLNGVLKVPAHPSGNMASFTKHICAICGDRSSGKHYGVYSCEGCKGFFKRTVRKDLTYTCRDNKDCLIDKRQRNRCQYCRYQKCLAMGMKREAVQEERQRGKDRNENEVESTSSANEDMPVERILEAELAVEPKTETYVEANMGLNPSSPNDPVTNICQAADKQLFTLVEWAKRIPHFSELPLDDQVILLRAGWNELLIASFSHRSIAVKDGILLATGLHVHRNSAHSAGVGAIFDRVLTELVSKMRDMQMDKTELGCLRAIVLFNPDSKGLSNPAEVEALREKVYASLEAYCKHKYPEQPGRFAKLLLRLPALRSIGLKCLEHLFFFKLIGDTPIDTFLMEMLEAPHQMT
Chain of Peroxisome proliferator-activated receptor delta (Homo sapiens) (Q03181 whole entry, looked up): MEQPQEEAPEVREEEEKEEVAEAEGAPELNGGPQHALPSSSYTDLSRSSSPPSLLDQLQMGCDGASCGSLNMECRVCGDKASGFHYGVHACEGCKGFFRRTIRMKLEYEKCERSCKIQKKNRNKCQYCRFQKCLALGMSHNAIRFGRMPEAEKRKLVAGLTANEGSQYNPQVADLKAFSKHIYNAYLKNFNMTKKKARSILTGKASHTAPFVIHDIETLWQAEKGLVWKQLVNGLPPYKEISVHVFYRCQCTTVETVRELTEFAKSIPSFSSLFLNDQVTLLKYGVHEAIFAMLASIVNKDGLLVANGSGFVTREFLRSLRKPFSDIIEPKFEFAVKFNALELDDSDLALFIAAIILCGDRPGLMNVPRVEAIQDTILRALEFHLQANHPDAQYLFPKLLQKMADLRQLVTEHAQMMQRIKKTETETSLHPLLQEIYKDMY
Chain of Bile acid receptor (Homo sapiens) (Q96RI1 whole entry, looked up): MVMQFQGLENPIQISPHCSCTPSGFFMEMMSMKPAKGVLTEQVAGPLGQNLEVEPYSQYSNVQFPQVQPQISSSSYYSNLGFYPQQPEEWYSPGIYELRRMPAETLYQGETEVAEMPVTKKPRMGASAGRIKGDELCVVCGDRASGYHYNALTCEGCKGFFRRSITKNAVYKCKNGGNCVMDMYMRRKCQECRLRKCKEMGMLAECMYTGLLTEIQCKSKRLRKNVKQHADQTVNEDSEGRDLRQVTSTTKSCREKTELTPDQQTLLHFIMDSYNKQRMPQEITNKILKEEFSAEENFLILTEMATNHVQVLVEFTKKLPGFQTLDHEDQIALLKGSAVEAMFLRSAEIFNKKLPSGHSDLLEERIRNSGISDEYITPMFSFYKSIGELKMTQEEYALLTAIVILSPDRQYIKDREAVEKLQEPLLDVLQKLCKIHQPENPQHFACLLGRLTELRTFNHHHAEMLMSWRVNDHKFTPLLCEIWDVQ
Chain of Vitamin D3 receptor (Homo sapiens) (P11473 whole entry, looked up): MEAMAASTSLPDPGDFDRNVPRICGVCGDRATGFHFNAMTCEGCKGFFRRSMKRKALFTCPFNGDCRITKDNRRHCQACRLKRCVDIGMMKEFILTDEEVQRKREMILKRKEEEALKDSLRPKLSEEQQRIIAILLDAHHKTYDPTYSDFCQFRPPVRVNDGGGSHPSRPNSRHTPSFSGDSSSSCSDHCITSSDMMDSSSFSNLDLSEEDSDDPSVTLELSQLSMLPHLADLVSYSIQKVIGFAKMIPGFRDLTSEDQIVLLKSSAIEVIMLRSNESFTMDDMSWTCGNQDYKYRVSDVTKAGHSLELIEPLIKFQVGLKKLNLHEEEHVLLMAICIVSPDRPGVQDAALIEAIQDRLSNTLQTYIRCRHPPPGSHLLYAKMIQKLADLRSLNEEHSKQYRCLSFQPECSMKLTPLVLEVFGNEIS

O=[N+]([O-])c1cccc2cccc([N+](=O)[O-])c12
not listed: [17] | [18] | [19] | [20]
inactive: all other assays above

CCNc1nc(NC(C)C(C)C)nc(SC)n1 (configuration not stated)
not listed: [3] | [5] | [6] | [7] | [14] | [19] | [20]
inactive: all other assays above

O=C(Nc1ccc(F)cc1F)c1cccnc1Oc1cccc(C(F)(F)F)c1
not listed: [3] | [15] | [17]
inactive: all other assays above

O=[N+]([O-])c1ccc(Cl)c(Cl)c1Cl
not listed: [3] | [7] | [15] | [16] | [20]
inactive: all other assays above

CNC(=O)O/N=C(\C)C(C)S(C)(=O)=O (configuration not stated)
not listed: [4] | [5] | [15] | [16]
inactive: all other assays above

O=C(O)[C@H](O)[C@@H](O)C(=O)O
not listed: [4] | [6] | [7] | [16] | [19]
inactive: all other assays above

COc1ccc2[nH]cc(CCN(C(C)C)C(C)C)c2c1
not listed: [1] | [3] | [4] | [5] | [8] | [15] | [16] | [20]
inactive: all other assays above

[Cl-].[Cl-].[Sn+2]
not listed: [2] | [3] | [6] | [7] | [14] | [19] | [20]
inactive: all other assays above
